Many of the other results were omitted from the sample, so hits are more common in it than they were.
mHTT-CaM PPI inh: disrupts binding of mutant huntingtin to calmodulin; P42858; AlphaScreen His-mHTT/GST-CaM binding, luminescence; inhibition, % at 15 µM; 3.6% of 190,000 active;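 further: 0% = both proteins with DMSO and 100% = one protein alone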
Pf apPOL block: Pf-apPOL DNA polymerase inhibition; AID 1794808; Recombinant Pf-apPOL, molecular beacon fluorescence, 1.5 h; inhibition, % at 10 µM; 0.25% of 210,000 active
Active calls of the source: *; x = no result given. No stated cut-off is given here; in the data, active means inhibition above about 50%; inactive means the rest.

SMILES	mHTT-CaM PPI inh	Pf apPOL block
CC1CCN(c2ncc3c(n2)CCN(Cc2ccc(Br)cc2)C3)CC1	54*	-7
Cc1ccc(Nc2cc(N3CCC(C(=O)N4CCCC4)CC3)ncn2)cc1	3	-15
Cc1ccc(C(=O)N2CCC(c3nc(CCNC(=O)C(C)C)cs3)CC2)s1	1	-6
CCOC(=O)c1cc(C)nn1C1CCN(C(=O)c2ccc(F)cc2F)CC1	-4	-3
C#CCOCC1CCN(C(=O)CC2CCCCC2)CC1	8	2
CCOCCCNC(=O)C1CCN(c2cnn(Cc3ccccc3)c(=O)c2)CC1	-2	-4
CCN1c2cc(C)ccc2-n2cccc2C12CCN(C(=O)Nc1ccccc1C)CC2	28	2
COc1ccccc1CNCc1ccccc1C	5	-6
CC(C)(C)N=C1Nc2ccccc2NC12CCCN(C(=O)COc1ccccc1)C2 (stereo unspecified)	36	-5
c1ccc(-n2nnnc2SC2c3ccccc3-c3ccccc32)cc1	-4	-7
COc1cccc(C2CC(C(F)(F)F)n3ncc(C(=O)NCc4ccc(F)cc4)c3N2)c1 (stereo unspecified)	64*	-7
Oc1cccc(Nc2nc(-c3ccc(Cl)cc3)cs2)c1	97*	-5
CCOC(=O)N1CCN(C(=O)c2ccc3nc(-c4ccco4)c(-c4ccco4)nc3c2)CC1	-3	1
Cn1cc2c3c(cccc31)CN(C(=O)c1ccc(Cl)cc1)CC2	54*	-4
Cc1ccc(C2CC(c3ccc(Br)cc3)n3nnnc3N2)cc1 (stereo unspecified)	33	-9
CSc1nc2ccccc2n1CC(=O)NC(c1ccccc1)c1ccccc1	57*	0
CCOc1ccccc1NS(=O)(=O)c1ccc(Cl)c(OC)c1	-16	-7
COc1cccc(C2CC(=O)Nc3cc(C)c(C)cc32)c1 (stereo unspecified)	19	-3
COc1cc(/C=C(\C#N)c2ccc([N+](=O)[O-])cc2)ccc1O	38	-2
CCOc1ccc(Nc2nc(-c3ccc(OC)c(F)c3)cs2)cc1	32	-4
CC1CCc2cc(F)cc3c(O)c(C(=O)Nc4ncccc4O)c(=O)n1c23 (stereo unspecified)	22	-85
COc1ccc(NC(=O)c2cc3cn(C4CC4)cc3s2)c(C)c1	52*	10
Cc1ccc(C)c(NC(=O)N2CCC3(CC2)Nc2cc(F)ccc2-n2cccc23)c1	31	-6
Oc1ccc(/C=C/c2nc(-c3ccccc3O)n(-c3ccccc3)n2)cc1	92*	6
COc1cccc(C2=NN(C(=O)CN3CCOCC3)C(c3ccccc3C)C2)c1 (stereo unspecified)	38	-2
SMILES	mHTT-CaM PPI inh	Pf apPOL block
COc1ccc(/C=C(\C#N)c2nn(CCO)c(N)c2C#N)cc1	-2	-6
COc1ccccc1NC(=O)CSc1nc2[nH]ncc2c(=O)n1-c1cccc(Cl)c1C	15	-6
O=C(Nc1ccc(Nc2ccc(-n3cccn3)nn2)cc1)c1ncccn1	91*	-1
O=C1OC(c2cccc(Cl)c2)=N/C1=C\c1cccc(F)c1	5	-5
CCN1CCN(CC(O)COC23CC4CC(CC(C4)C2)C3)CC1 (stereo unspecified)	-3	4
O=C(Cc1cccs1)Nc1cccn2nc(C3CC3)nc12	35	61*
Cc1cc(C)c(S(=O)(=O)Nc2ccccc2F)c(C)c1	-12	-3
COc1cc(/C=C2/C(=O)N(c3ccc(C)cc3)N=C2C)c([N+](=O)[O-])cc1OC	49	-7
COc1ccc(C2C(=C(O)c3ccc(Cl)cc3)C(=O)C(=O)N2C)cc1 (stereo unspecified)	5	-3
O=C1Nc2ccc(I)cc2C1=Cc1cc(Br)c(O)c(Br)c1	x	-124
CC1=NN(c2ccc(F)cc2)C(=O)/C1=C/c1ccc(OCc2ccccc2)cc1	12	-2
CCn1cnc2c1c(=O)n(Cc1ccccc1)c(=O)n2-c1ccc(F)cc1	1	-4
O=C1OCCN1C(=O)[C@H]1[C@H](c2ccc([N+](=O)[O-])cc2)C(c2ccc(F)cc2)=NN1c1ccccc1	54*	-8
CN(C)C(=O)[n+]1ccc(/C=C/c2ccccc2)cc1	18	-7

Assay outcomes (PubChem BioAssay)
